Results from PubChem BioAssay (NCI).
“And” between values parts separate entries of the source, which are not always exact repeats. Identical values can stand only once. Compounds without any hit were thinned out: in the full panel of roughly 83,000, 20% have a hit.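 Method: cells in 96-well plates; compound added at one concentration; 48 h incubation; percent growth measured; values under 10 scored active.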 The source made the active and inactive calls.

Test system: MDA-MB-468 breast
Assay: NCI-60 one-dose screen, 48 h (100 = growth as untreated, 0 = no growth, -100 = all killed)
Conditions: 10 µM unless noted

Compound | growth
O=c1ccccc(-c2ccc(Br)cc2)c1O | 12.3% (inactive)
CN1CCN(C(=O)[C@@]2(C)CC[C@]3(C)CC[C@]4(C)C(=CC[C@@H]5[C@@]6(C)CC[C@H](OC(=O)c7cccnc7)C(C)(C)[C@@H]6CC[C@]54C)[C@@H]3C2)CC1 | 92.6% (inactive)
OB(O)c1ccsc1-c1nc2ccc3[nH]ncc3c2c2c1CCCC2 | 8.64% (active)
CCCCCCCC[C@@H](O)CC(=O)N[C@@H](CC(N)=O)C(=O)N[C@@H](CCC(N)=O)C(=O)N[C@@H](CC(=O)c1cc(C)cc(O)c1C(=O)c1c(O)cccc1O)CC(C)C | 3.34% (active)
c1ccc2nc(Cn3cc[n+](Cc4ccc5ccccc5n4)c3)ccc2c1 | 1.53% (active)
CC(=O)OC(C)c1cccc(C#N)c1 (stereo not drawn) | 105% (inactive)
Cc1ccc(Nc2cccc3ccccc23)cc1 | -11.7% (active)
CC1(C)C(=O)CC[C@]2(C)[C@H]3C(=O)C=C4[C@@H]5C[C@@](C)(C(=O)NCCNCCN)CC[C@]5(C)CC[C@@]4(C)[C@]3(C)CC[C@@H]12 | 114% (inactive)
COC(=O)C1=C(C)NC(C)=C(C(=O)OC)C(N2C(=O)CCC2=O)C1 (stereo not drawn) | 63.4% (inactive)
COc1ccc(Nc2nc(NCCNc3ccnc4cc(Cl)ccc34)nc(N3CCOCC3)n2)cc1 | 23.9% (inactive)
N#Cc1c(N)nnn1Cc1cc(=O)oc2ccc(O)cc12 | 101% (inactive)
C/C(=N\NC(N)=S)c1nnn(-c2ccc([N+](=O)[O-])cc2)c1C | 89.3% (inactive)
NC(=S)N/N=C/c1ccc(OC(=O)COc2cc(Cl)c(Cl)cc2Cl)cn1 | -0.374% (active)
CC(CN(C)C)Oc1ccc(OC(C)CN(C)C)c2c1C(=O)c1ccccc1C2=O (stereo not drawn) | 33.2% (inactive)
CCN(CC)CCCCNc1c2ccccc2[n+](C)c2c1[nH]c1ccccc12 | -58.5% (active)
CCCCCCCCCCCCCCCCCCNC(=O)[C@H]1CSC(c2cccs2)N1 (stereo partly drawn) | 60.8% (inactive)
O=c1oc2ccc(F)cc2c(=O)n1-c1ccc(Cl)cc1F | -1.59% (active)
CCCCCCN(CCCCCC)CC(O)c1ccc2c3c(cccc13)CC2 (stereo not drawn) | 55.6% (inactive)
COc1ccc(\C=N/N=C(N)/C(N)=N\N=C/c2ccc(OC)cc2)cc1 | 95.7% (inactive)
N#C/C(=N\Nc1ccccc1)C(=O)Nc1cc(-c2ccccc2)nn1-c1ccccc1 | -3.2% (active)
COc1ccccc1S(=O)(=O)Nc1ccc2c3c(cc(-c4cnn(C)c4)nc13)C(=O)N2C | 23.1% (inactive)
COc1cc2c(c(OC)c1OC)-c1ccc(NN(C(=O)c3ccccc3)C(=O)c3ccccc3)c(=O)cc1[C@@H](NC(C)=O)CC2 (tested in a mixture with another compound) | 19.5% (inactive)
c1ccc(-c2n(Cc3ccc4ccccc4c3)cc[n+]2Cc2ccc3ccccc3c2)cc1 | -65.5% (active)
COc1ccc(/C=C2/C(=O)NC(SCC(=O)N3CCN(c4cc5c(cc4F)c(=O)c(C(=O)O)cn5C4CC4)CC3)=NC2N)cc1OC (stereo not drawn) | 102% (inactive)
CO/C=C/C(=O)c1cc2cnc3c(=N)cc(NC(=O)C(C)C)c([nH]1)c23 | -54.9% (active)
CC(=O)OC[C@H]1O[C@@H](n2c(=O)cc(N)[nH]c2=O)C(OC(C)=O)[C@@H]1OC(C)=O (stereo partly drawn) | 98.8% (inactive)

Compound | growth
Nc1nc(SN=Nc2ccc(S(N)(=O)=O)cc2)c2[nH]cnc2n1 | -9.35% (active)
Clc1ccc(Nc2ncnc3c2sc2ncccc23)c(Cl)c1 | 22.2% (inactive)
COc1cc(-c2nc(-c3nc4ccccc4[nH]3)cc3c2[nH]c2ccccc23)cc(OC)c1OC | 42.1% (inactive)
O=C(Nc1cccc(Cl)c1)Nc1cc2ncncc2cc1OCc1cccc(F)c1 | -2.43% (active)
C=C1c2c(Cl)ccc(O)c2C(O)=C2C(=O)[C@]3(O)C(O)=C(C(N)=O)C(=O)[C@@H](N(C)C)[C@@H]3[C@@H](O)[C@H]12 | -4.52% (active)
COCCOc1cnc2ccn([C@H](C)c3nnc4c(F)cc(-c5cnn(C)c5)cn34)c(=O)c2c1 | 96.7% (inactive)
O=C(NOCCO)c1cc(CN2OCCCC2=O)c(F)c(F)c1Nc1ccc(I)cc1F | 114% (inactive)
CCS(=O)(=O)N[C@@H]1O[C@H](COC(C)=O)C(OC(C)=O)[C@H](OC(C)=O)C1OC(C)=O (stereo partly drawn) | 100% (inactive)
O=C(O)c1ccccc1.[Ag] | 90.4% (inactive)
Cc1ccc(NC(=O)NC2CCCCC2)cc1 | 93.5% (inactive)
COc1ccc2c(c1)c(CC(=O)[Se]C)c(C)n2C(=O)c1ccc(Cl)cc1 | -11.6% (active)
O=C1c2ccc3c4c(ccc(c24)C(=O)N1CCCCO)C(=O)N(CCCCO)C3=O | -29.2% (active)
CCCCCCN(CCCCCC)CCC(O)c1ccc2ccccc2c1 (stereo not drawn) | 18.6% (inactive)
COc1nc(N)nc(-n2c(-c3ccc(C)cc3)nc3ccccc32)c1NCc1ccc(C)cc1 | 98.6% (inactive)
COc1cc([C@@H]2c3cc4c(cc3[C@H](OC3OC5COC(c6ccccc6)OC5C(O)C3O)[C@H]3COC(=O)[C@H]23)OCO4)cc(OC)c1OC (stereo partly drawn) | 17.5% (inactive)
Cc1ccc(C(SCC(N)C(=O)O)(c2ccccc2)c2ccc(C)cc2)cc1 (stereo not drawn) | -1.71% (active)
COc1ccc(-c2cn3c(C(=O)Nc4ccccc4Cl)c(-c4ccccc4)c4c3n2CCCC4)cc1 | 84.1% (inactive)
CC(CCc1ccc(Cl)c(Cl)c1)NCc1ccc(C(C)(C)C)cc1 (stereo not drawn) | 30.8% (inactive)
O=C1NC(=O)C(c2cnc3ccccn23)=C1c1cn2c3c(cc(F)cc13)CN(C(=O)N1CCCCC1)CC2 | 47.6% (inactive)
CCOC(=O)c1c(C)oc2ncnc(N3CCN(C(=O)COc4ccc(C(C)(C)C)cc4)CC3)c12 | 60.9% (inactive)
COc1ccc(OC)c(Nc2nc3nonc3nc2Nc2cc(OC)ccc2OC)c1 | 63.1% (inactive)
COc1ccc(-c2nc(NCCO)[nH]c(=O)c2C#N)cc1 | 112% (inactive)
CC(=O)Oc1cccc(OC(C)=O)c1OC(C)=O | 97.6% (inactive)
CS(=O)(=O)c1nccc(-c2c(-c3cccc(OCCN4CCOCC4)c3)nc3sccn23)n1 | 37.6% (inactive)
N#Cc1c(-c2ccccc2)nc(SCC(=O)N2CCN(c3ccccc3)CC2)[nH]c1=O | 106% (inactive)
CN(C)C(=O)c1cc2cnc(Nc3ccc(-c4csc5c(=O)cc(N6CCOCC6)oc45)cc3)nc2n1C1CCCC1 | -5.41% (active)

Compound | growth
CCN(CC)CCCNc1cccc2c(SCc3ccccc3)ccnc12 | 88.3% (inactive)
COc1ccc(C(=O)c2cc(C)c(OC)c(C)c2)c(OC)c1N(C(=O)CCl)C(=O)CCl | 3.62% (active)
Nc1ncnc2c1ncn2C1OC(CO)C2OC21 (stereo not drawn) | 93.5% (inactive)
Nc1c(S(=O)(=O)O)cc(Br)c2c1C(=O)c1ccccc1C2=O | 102% (inactive) and 107% (inactive)
C=C1CCC2C(C)(COC(=O)CC)C(OC(=O)CC)CCC2(C)C1C/C=C1/C(=O)OCC1OC(=O)CC (stereo not drawn) | -48.5% (active)
Cc1c(C)c(N2C(=O)C=CC2=O)c(C)c(C)c1N1C(=O)C=CC1=O | 96.5% (inactive)
CN1C(=O)CNC(=O)[C@H](NC(=O)c2nc3ccccc3cc2O)CSSC[C@H]1C(=O)NCCc1nc2ccccc2cc1O | 16% (inactive)
Cc1nc2cc(-n3c(-c4ccc(F)cc4)nc4ccccc4c3=O)ccc2n1Cc1ccccc1 | 15.2% (inactive)
COc1cc(-c2ccc(-c3ccc(C(=N)N)nc3)s2)cc(OC)c1OC | 22.4% (inactive)
Cc1nc(-c2cn3c(n2)-c2ccc(-c4cnn(C(C)(C)C(N)=O)c4)cc2OCC3)n(C(C)C)n1 | -20.6% (active)
CCc1n(Cc2ccc3ccccc3c2)cc[n+]1Cc1ccc2ccccc2c1 | -22.9% (active)
COc1ccc(NC(=O)c2sc3nc(C)c(C(C)=O)cc3c2N)cc1 | 91.8% (inactive)
c1ccc(OCCC[P+](c2ccccc2)(c2ccccc2)c2ccccc2)cc1 | -7.95% (active)
Cc1cc(Nc2cc(N3CCN(C)CC3)nc(/C=C/c3ccccc3)n2)n[nH]1 | -17.8% (active)
COc1cc2cc3c(nc2cc1OC)CCN3Cc1ccc(NC(=O)Nc2cc(C(F)(F)F)cc(C(F)(F)F)c2)cc1 | 52.9% (inactive)
COc1ccc(C(=O)OC2C(OC3C(O)COC(O[C@H]4C[C@H]5[C@@H]6CC=C7C[C@@H](O)CC[C@]7(C)[C@H]6CC[C@]5(C)[C@H]4[C@H](C)C(=O)CCC(C)C)C3OC(N)=O)OCC(O)C2O)cc1 (stereo partly drawn) | -24.5% (active)
CC(=O)Nc1ccc(NC(=O)Nc2cccc(-c3nc(-c4ccc(NC(=O)c5cccnc5)cc4Cl)no3)c2)cc1C(F)(F)F | -84.7% (active)
N#Cc1c(-c2ccc(Cl)cc2)nc(SCc2ccccc2)nc1N1CCNCC1 | 10.3% (inactive)
CN1CCN(Cc2ccc(NC(=O)c3cncc(C#Cc4cncc5nccnc45)c3)cc2C(F)(F)F)CC1 | 87% (inactive)
O=C(CCCN1C(=O)/C(=C/c2ccccc2F)SC1=S)N1CCOCC1 | 55.7% (inactive)
Clc1ccc(-c2cnc3c(-c4ccnc(N5CCNCC5)c4)cnn3c2)cc1 | 16.3% (inactive)
C#CCn1cc(C=C2C(=O)NC(=S)NC2=O)c2cc(Cl)ccc21 | 32.5% (inactive)
O=[N+]([O-])c1ccc(Sc2ccncn2)c([N+](=O)[O-])c1 | 24% (inactive)
O=C1c2ccccc2C(=O)c2c1ccc1c(=O)n(-c3ccccc3C(F)(F)F)nnc21 | -50.3% (active)
N#C/C(=C\c1ccc[nH]1)c1cc2ccccc2[nH]1 | -3.15% (active)
O=C1C=C(Nc2ccc([N+](=O)[O-])cc2)c2ccccc2C1=O | 41.1% (inactive)
